# According to article PMC5540273 (PLoS ONE, 2017):
# Test system: LCK
# Conditions: concentration: 1 μM, replicates: in singlicate; n = 1
# 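Also: KINOMEscan kinase panel screen.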
row,Structure (SMILES),%Inh [%]
1,COc1ccc(Nc2nccc(N3CCC(NC(=O)Nc4cccc(OC)c4)C3)n2)cc1 (stereo not shown) [GSK1379742],13
2,Cc1ccc(C)c(NC(=O)NC2CCN(c3ccnc(Nc4ccc(F)cc4)n3)C2)c1 (stereo not shown) [GSK1379720],0
3,c1ccc(-c2n[nH]cc2Nc2ccnc3ccccc23)nc1 [GW694077],0
4,COc1cc(Nc2nccc(N3CCC(NC(=O)Nc4cccc(C(C)=O)c4)C3)n2)cc(OC)c1OC (stereo not shown) [GSK1379753],15
5,O=C(Nc1cccc(-c2nn3ncccc3c2-c2ccnc(Nc3ccccc3)n2)c1)c1c(F)cccc1F [GSK198271],99.3
6,c1ccc(-c2cnc3nccnn23)cc1 [AH20685],11
7,Cl.c1ccc(-c2ccc3c(Nc4ccc5[nH]ncc5c4)ccnc3c2)nc1 [GW440137],42
8,Fc1ccc(-c2ncn(C3CCNCC3)c2-c2ccnc(Oc3ccc(-c4ccccc4)cc3)n2)cc1 [SB-245391],0
9,Clc1ccc(-c2nn3ncccc3c2-c2ccnc(Nc3ccc4c(c3)OCCO4)n2)cc1 [GW829116],83
10,Cc1ccc(F)c(C(=O)Nc2cccc(-c3nn4ccccc4c3-c3ccnc(Nc4cccc(F)c4)n3)c2)c1F [GSK361061],97.1
11,CNC(=O)c1ccccc1Nc1nc(Nc2ccc(N3CCOCC3)cc2)ncc1Cl.Cl [GSK1576028],99.6
12,Cc1cccc(Nc2nc(N[C@H]3CCNC3)ncc2C(N)=O)c1.Cl [GSK2197149],40
13,CCn1c(-c2nonc2N)nc2c(C#CC(C)(C)O)nc(OC[C@H](N)c3ccccc3)cc21 [GSK943949],1
